Source: the supplement of paper PMC10849652
About 7,900 targets were measured; listed, in parts, are those with a hit and a random draw of the rest. About 0.6% of all pairs of compound and target were hits.

Legend:
Assay in all cases: log2 fold change, soluble protein after heating vs DMSO (PISA); higher = thermal stabilisation; K562 cells, 10 uM, 30 min; active = over 0.2 and 3.5 SD of the protein, either way, in both replicates (recomputed)
[1] = compound: CC[C@@H]1C(=O)N(C)c2cnc(Nc3ccc(C(=O)NC4CCN(C)CC4)cc3OC)nc2N1C1CCCC1
Method in brief: (§1)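 Aliquots of K562 cells (2×10^6 cells/mL) treated with 10 μM compound for 30 min were heated for 3 min over 48°C-58°C. After pooling and extraction in PBS with 0.5% NP-40 at 4°C, soluble protein from a 21,000xg, 90 min spin was quantified by TMTpro 16plex LC-MS/MS with channel sums equalised. Thermal stability is expressed against control samples, from duplicates, as a log2 fold change.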

[2] = compound: CC[C@@H]1C(=O)N(C)c2cnc(Nc3ccc(C(=O)N[C@H]4CC[C@H](N5CCN(CC6CC6)CC5)CC4)cc3OC)nc2N1C(C)C [volasertib]
Method in brief: as §1

[3] = compound: CC[C@H](C)N1C=C(C2=C(C=C(C=C21)C3=CN=C(C=C3)N4CCNCC4)C(=O)NCC5=C(C=C(NC5=O)C)C)C
Method in brief: as §1

[4] = compound: CC[C@H](C)[C@@H](C(=O)N[C@@H]([C@@H](C)O)C(=O)N[C@@H](CC(C)C)C(=O)[C@]1(CO1)C)NC(=O)[C@H]([C@@H](C)CC)N(C)C(=O)C [epoxomicin]
Method in brief: as §1

[5] = compound: CCn1c(C(=O)N(C2CC2)C2CC2)cc2c3c(ncn3C)c(Nc3cc(C)n(C)n3)nc21
Method in brief: as §1

[6] = compound: CCn1cc(-c2ccnc3[nH]c(-c4cccc(CN(C)C)c4)cc23)c(-c2ccc(NC(=O)N(C)C)cc2)n1
Method in brief: as §1

[7] = compound: CN(C)CC(=O)Nc1ccc2[nH]c(=O)c3ccccc3c2c1
Method in brief: as §1

[8] = compound: CN(CCOC1=CC=C(C=C1)C[C@H]2C(=O)NC(=O)S2)C3=CC=CC=N3 (racemic) [rosiglitazone]
Method in brief: as §1

[9] = compound: CN1C2=C(C3=C1C(=O)N(N=C3)CC4=CC(=CC=C4)N)SC(=C2)S(=O)C
Method in brief: as §1

[10] = compound: CN1CCC(CNc2ccc3ncc(-c4cccc(OC(F)(F)F)c4)n3n2)CC1
Method in brief: as §1

[11] = compound: CN1CCN(CCOc2cc(OC3CCOCC3)c3c(Nc4c(Cl)ccc5c4OCO5)ncnc3c2)CC1 [saracatinib]
Method in brief: as §1

[12] = compound: CN1CCN(c2nc(C3=C(c4c[nH]c5ccccc45)C(=O)NC3=O)c3ccccc3n2)CC1 [sotrastaurin]
Method in brief: as §1

[13] = compound: CN1CC[C@H](c2c(O)cc(O)c3c(=O)cc(-c4ccccc4Cl)oc23)[C@H](O)C1 [alvocidib]
Method in brief: as §1

[14] = compound: CN1CCc2c(c3ccccc3n2Cc2ccc(C(=O)NO)cc2)C1 [Tubastatin A]
Method in brief: as §1

[15] = compound: CNC(=O)C1=CC=CC=C1NC2=NC(=NC=C2Cl)NC3=C(C=C(C=C3)N4CCOCC4)OC
Method in brief: as §1

[16] = compound: CNC(=O)c1ccc(Nc2ncc(C(F)(F)F)c(NCc3nccnc3N(C)S(C)(=O)=O)n2)cc1 [defactinib]
Method in brief: as §1

[17] = compound: CNCc1ccc(-c2[nH]c3cc(F)cc4c3c2CCNC4=O)cc1 [rucaparib]
Method in brief: as §1

[18] = compound: CNc1nc(-c2ccc3c(N)n[nH]c3c2)cc(N2C[C@@H](C(=O)NC3CCCCC3)CC[C@H]2C)n1
Method in brief: as §1

[19] = compound: COC(=O)N[C@@H](C)CNc1nccc(-c2cn(C(C)C)nc2-c2cc(Cl)cc(NS(C)(=O)=O)c2F)n1 [encorafenib]
Method in brief: as §1

[20] = compound: COC(=O)[C@H](CCSC)NC(=O)C1=C(C=C(C=C1)NC[C@H](CS)N)C2=CC=CC=C2
Method in brief: as §1

Measured: log2 fold change

XPNPEP3 (UniProt Q9NQH7)
Sequence of UniProt Q9NQH7 (Q9NQH7 whole entry, looked up): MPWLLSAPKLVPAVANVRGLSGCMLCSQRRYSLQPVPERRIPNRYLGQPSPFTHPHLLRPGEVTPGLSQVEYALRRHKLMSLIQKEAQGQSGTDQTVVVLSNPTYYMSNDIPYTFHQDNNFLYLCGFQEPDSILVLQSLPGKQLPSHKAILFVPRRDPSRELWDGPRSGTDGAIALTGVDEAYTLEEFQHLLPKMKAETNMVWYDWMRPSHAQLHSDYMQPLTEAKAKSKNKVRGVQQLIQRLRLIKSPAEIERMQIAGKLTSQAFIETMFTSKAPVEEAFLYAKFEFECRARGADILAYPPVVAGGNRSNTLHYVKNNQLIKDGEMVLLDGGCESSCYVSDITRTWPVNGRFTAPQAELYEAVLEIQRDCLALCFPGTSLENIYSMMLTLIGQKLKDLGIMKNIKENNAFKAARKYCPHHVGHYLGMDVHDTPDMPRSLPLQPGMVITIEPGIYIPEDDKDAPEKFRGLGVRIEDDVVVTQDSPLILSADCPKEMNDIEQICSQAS
inactive: [1] 0.046 | [2] 0.075 | [3] 0.069 | [4] 0.075 | [5] 0.01 | [6] -0.076 | [7] -0.004 | [8] -0.002 | [9] -0.022 | [10] 0.012 | [11] 0.022 | [12] -0.017 | [13] -0.029 | [14] -0.021 | [15] 0 | [16] -0.033 | [17] -0.018 | [18] -0.035 | [19] -0.005 | [20] 0.038

U2AF1 isoform 2 (UniProt Q01081)
Sequence of UniProt Q01081 (Q01081 whole entry, looked up): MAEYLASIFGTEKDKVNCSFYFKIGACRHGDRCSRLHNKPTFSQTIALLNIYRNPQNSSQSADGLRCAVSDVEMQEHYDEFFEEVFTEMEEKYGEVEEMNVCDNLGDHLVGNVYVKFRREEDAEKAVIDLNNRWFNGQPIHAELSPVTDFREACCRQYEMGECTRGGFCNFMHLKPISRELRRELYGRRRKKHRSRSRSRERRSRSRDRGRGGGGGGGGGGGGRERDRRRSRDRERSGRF
inactive: [1] -0.217 | [3] 0.051 | [4] -0.02 | [5] 0.015 | [6] -0.015 | [7] 0.071 | [8] -0.007 | [9] -0.021 | [10] -0.036 | [11] -0.027 | [12] -0.062 | [13] -0.064 | [14] 0.042 | [15] -0.104 | [16] -0.086 | [17] 0.045 | [18] -0.009 | [19] 0.041 | [20] -0.075
active: [2] -0.57

VPS28 (UniProt Q9UK41)
Sequence of UniProt Q9UK41 (Q9UK41 whole entry, looked up): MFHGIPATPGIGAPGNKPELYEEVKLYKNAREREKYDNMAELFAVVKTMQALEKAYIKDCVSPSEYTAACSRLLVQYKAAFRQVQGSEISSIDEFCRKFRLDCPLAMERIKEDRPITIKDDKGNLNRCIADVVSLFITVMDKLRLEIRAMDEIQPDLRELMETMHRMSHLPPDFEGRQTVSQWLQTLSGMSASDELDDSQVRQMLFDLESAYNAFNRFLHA
active: [2] -0.3
inactive: [1] -0.057 | [3] 0.032 | [4] 0.09 | [5] 0.001 | [6] -0.048 | [7] 0.011 | [8] 0.102 | [9] -0.038 | [10] -0.139 | [11] -0.101 | [12] -0.078 | [13] -0.135 | [14] 0.072 | [15] 0.043 | [16] -0.172 | [17] -0.044 | [18] -0.046 | [19] 0.082 | [20] -0.033

TMEM223 (UniProt A0PJW6)
Sequence of UniProt A0PJW6 (A0PJW6 whole entry, looked up): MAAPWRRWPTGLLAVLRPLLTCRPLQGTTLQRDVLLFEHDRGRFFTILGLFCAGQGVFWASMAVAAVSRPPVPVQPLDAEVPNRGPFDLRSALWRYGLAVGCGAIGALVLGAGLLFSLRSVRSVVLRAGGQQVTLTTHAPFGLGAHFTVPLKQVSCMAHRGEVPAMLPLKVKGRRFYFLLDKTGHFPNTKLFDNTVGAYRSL
active: [10] -0.271
inactive: [1] -0.004 | [2] 0.043 | [3] 0.035 | [4] -0.01 | [5] -0.009 | [6] 0.022 | [7] -0.015 | [8] 0.032 | [9] -0.022 | [11] 0.114 | [12] 0.048 | [13] -0.025 | [14] -0.059 | [15] 0.045 | [16] 0.015 | [17] -0.03 | [18] -0.02 | [19] -0.047 | [20] 0.022

VPS8 (UniProt Q8N3P4)
Sequence of UniProt Q8N3P4 (Q8N3P4 whole entry, looked up): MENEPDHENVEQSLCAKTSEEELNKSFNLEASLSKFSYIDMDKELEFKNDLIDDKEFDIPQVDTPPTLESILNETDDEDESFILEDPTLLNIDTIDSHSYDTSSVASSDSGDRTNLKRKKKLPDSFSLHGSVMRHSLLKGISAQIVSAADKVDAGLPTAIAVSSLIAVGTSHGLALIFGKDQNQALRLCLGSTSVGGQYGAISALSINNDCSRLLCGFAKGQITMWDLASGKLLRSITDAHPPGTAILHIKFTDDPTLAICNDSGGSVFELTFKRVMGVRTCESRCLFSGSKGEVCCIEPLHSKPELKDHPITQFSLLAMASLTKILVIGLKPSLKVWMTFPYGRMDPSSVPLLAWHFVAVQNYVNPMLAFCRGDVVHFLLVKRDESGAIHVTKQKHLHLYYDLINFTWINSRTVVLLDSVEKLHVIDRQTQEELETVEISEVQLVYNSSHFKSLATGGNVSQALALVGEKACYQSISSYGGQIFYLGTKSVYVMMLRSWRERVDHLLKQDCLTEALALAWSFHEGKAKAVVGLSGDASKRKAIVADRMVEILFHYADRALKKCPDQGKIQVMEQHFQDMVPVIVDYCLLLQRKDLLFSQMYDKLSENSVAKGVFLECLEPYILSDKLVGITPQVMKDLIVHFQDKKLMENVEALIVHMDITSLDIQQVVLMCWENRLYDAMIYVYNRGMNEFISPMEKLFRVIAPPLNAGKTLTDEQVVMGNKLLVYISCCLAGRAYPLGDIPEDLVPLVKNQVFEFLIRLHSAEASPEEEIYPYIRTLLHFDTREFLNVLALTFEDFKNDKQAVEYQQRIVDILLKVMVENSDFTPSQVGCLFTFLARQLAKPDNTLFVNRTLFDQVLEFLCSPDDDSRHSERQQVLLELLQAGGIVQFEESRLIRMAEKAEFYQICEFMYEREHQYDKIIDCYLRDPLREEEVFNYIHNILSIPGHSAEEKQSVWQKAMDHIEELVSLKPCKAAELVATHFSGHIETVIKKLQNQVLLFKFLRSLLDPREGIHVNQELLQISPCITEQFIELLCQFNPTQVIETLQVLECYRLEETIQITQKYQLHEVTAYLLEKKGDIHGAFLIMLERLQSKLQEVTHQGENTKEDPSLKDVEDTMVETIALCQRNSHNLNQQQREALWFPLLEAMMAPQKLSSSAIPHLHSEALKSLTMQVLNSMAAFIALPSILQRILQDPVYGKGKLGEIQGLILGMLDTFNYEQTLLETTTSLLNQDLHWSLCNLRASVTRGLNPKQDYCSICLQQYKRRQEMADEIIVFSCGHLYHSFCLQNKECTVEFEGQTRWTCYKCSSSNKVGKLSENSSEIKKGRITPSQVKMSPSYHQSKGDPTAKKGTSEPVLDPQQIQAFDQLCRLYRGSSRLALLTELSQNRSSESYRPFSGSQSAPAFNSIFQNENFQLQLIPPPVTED
active: [2] -0.647 | [10] -0.332
inactive: [1] -0.087 | [3] 0.079 | [4] -0.015 | [5] -0.068 | [6] -0.038 | [7] 0.001 | [8] 0.118 | [9] -0.023 | [11] -0.009 | [12] -0.096 | [13] -0.038 | [14] 0.09 | [15] 0.002 | [16] -0.171 | [17] 0.023 | [18] -0.015 | [19] 0.093 | [20] -0.078

TRAPPC13 isoform 5 (UniProt A5PLN9)
Sequence of UniProt A5PLN9 (A5PLN9 whole entry, looked up): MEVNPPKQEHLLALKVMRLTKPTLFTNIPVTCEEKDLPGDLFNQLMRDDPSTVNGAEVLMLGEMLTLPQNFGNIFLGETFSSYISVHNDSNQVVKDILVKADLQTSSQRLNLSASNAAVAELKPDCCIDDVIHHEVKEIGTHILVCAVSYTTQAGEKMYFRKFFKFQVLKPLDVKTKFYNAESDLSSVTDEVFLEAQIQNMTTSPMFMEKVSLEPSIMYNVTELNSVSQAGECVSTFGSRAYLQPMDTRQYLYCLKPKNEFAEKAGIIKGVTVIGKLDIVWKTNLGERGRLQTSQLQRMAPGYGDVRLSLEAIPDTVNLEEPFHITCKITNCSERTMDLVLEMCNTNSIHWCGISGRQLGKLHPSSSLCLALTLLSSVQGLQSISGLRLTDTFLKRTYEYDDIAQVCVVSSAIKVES
inactive: [1] -0.055 | [2] -0.34 | [3] 0.044 | [4] -0.014 | [5] -0.072 | [6] -0.068 | [7] 0.078 | [8] 0.087 | [9] 0.042 | [10] -0.187 | [11] 0.045 | [12] -0.061 | [13] -0.029 | [14] 0.026 | [15] 0.04 | [16] -0.051 | [17] 0.072 | [18] -0.045 | [19] 0.217 | [20] -0.099

TRMT2A (UniProt Q8IZ69)
inactive: [1] 0.01 | [2] 0.016 | [3] 0.044 | [4] -0.083 | [5] 0.086 | [6] -0.003 | [7] 0.034 | [8] -0.001 | [9] 0.1 | [10] -0.198 | [11] -0.011 | [12] -0.076 | [13] -0.045 | [14] -0.005 | [15] -0.049 | [16] -0.031 | [17] 0.084 | [18] 0.094 | [19] 0.056 | [20] -0.094

VPS13B (UniProt Q7Z7G8)
inactive: [1] -0.01 | [2] -0.088 | [3] 0.004 | [4] 0.019 | [5] -0.016 | [6] -0.008 | [7] -0.028 | [8] 0.011 | [9] -0.053 | [10] -0.109 | [11] 0.033 | [12] 0.016 | [13] -0.003 | [14] 0.032 | [15] -0.002 | [16] 0.009 | [17] -0.039 | [18] -0.016 | [19] 0.031 | [20] -0.01

UCHL5 (UniProt Q9Y5K5)
active: [2] -0.295
inactive: [1] -0.113 | [3] 0.074 | [4] 0.116 | [5] -0.017 | [6] -0.028 | [7] 0.04 | [8] 0.03 | [9] -0.003 | [10] -0.099 | [11] -0.044 | [12] -0.057 | [13] -0.097 | [14] 0.148 | [15] 0.013 | [16] -0.107 | [17] 0.074 | [18] -0.001 | [19] 0.091 | [20] -0.028

WDR41 (UniProt Q9HAD4)
inactive: [1] -0.169 | [3] -0.056 | [4] 0.061 | [5] -0.026 | [6] -0.043 | [7] 0.012 | [8] 0.007 | [9] -0.076 | [10] -0.115 | [11] 0.071 | [12] -0.037 | [13] -0.014 | [14] -0.054 | [15] -0.046 | [16] -0.007 | [17] 0.015 | [18] -0.031 | [19] 0.008 | [20] 0.036
active: [2] -0.282

TOM1 isoform 2 (UniProt O60784)
Sequence of UniProt O60784 (O60784 whole entry, looked up): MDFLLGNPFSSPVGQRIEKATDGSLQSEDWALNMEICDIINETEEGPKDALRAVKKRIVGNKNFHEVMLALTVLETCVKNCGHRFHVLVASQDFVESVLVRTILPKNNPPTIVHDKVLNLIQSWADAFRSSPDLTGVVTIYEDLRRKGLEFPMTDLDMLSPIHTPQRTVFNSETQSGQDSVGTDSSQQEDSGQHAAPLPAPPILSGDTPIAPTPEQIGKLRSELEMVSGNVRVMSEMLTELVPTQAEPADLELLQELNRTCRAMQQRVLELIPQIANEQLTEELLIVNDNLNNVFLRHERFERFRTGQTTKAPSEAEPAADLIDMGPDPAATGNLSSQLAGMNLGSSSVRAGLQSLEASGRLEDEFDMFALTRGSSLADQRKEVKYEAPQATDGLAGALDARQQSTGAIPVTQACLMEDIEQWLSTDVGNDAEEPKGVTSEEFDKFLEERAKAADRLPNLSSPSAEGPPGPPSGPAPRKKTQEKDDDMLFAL
inactive: [1] -0.056 | [2] -0.196 | [3] 0.037 | [4] -0.035 | [5] -0.018 | [6] -0.082 | [7] 0.026 | [8] 0.001 | [9] 0.006 | [10] -0.274 | [11] 0.033 | [12] -0.132 | [13] 0.001 | [14] 0.132 | [15] -0.025 | [16] -0.087 | [17] -0.024 | [18] -0.043 | [19] 0.009 | [20] 0.089

VPS11 (UniProt Q9H270)
Sequence of UniProt Q9H270 (Q9H270 whole entry, looked up): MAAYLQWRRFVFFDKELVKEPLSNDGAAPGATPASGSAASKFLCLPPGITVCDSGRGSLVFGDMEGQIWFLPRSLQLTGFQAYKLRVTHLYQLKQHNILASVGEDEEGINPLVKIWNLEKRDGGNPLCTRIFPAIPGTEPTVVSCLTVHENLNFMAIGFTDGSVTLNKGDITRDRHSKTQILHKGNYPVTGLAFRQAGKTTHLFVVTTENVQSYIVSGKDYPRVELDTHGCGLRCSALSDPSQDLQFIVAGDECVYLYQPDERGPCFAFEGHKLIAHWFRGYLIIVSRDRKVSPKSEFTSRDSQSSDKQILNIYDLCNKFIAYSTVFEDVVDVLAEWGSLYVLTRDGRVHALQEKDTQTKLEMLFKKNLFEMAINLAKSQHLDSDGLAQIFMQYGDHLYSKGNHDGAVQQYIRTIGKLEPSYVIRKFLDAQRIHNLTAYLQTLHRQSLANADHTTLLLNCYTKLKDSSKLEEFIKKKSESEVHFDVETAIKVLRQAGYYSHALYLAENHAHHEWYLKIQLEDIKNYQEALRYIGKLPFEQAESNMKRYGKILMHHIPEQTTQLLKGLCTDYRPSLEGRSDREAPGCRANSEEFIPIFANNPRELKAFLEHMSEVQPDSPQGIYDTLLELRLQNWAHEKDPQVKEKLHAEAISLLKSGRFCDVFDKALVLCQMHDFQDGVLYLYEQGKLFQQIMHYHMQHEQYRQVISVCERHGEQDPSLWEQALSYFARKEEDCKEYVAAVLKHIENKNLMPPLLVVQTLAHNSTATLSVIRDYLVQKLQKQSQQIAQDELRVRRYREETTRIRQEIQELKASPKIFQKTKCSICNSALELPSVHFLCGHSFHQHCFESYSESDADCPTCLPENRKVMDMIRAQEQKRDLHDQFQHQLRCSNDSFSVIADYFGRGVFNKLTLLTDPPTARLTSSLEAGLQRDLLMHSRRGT
inactive: [3] 0.14 | [4] 0.025 | [5] -0.097 | [6] -0.074 | [7] 0.059 | [8] 0.077 | [9] 0.03 | [10] -0.244 | [11] -0.003 | [12] -0.08 | [13] -0.061 | [14] 0.004 | [15] -0.018 | [16] -0.066 | [17] 0.082 | [18] -0.021 | [19] 0.023 | [20] -0.01
active: [1] -0.284 | [2] -0.53

VTI1A (UniProt Q96AJ9)
inactive: [1] 0.051 | [2] -0.002 | [3] -0.026 | [4] 0.006 | [5] 0.039 | [6] 0.068 | [7] 0.028 | [8] -0.017 | [9] 0.01 | [11] 0.101 | [12] 0.027 | [13] -0.002 | [14] -0.028 | [15] 0.095 | [16] -0.03 | [17] -0.058 | [18] -0.042 | [19] -0.001 | [20] 0.07
active: [10] -0.219

UXT isoform 2 (UniProt Q9UBK9)
inactive: [1] 0.082 | [2] 0.128 | [3] 0.05 | [4] -0.038 | [5] -0.294 | [6] -0.248 | [7] 0.015 | [8] 0.022 | [9] -0.052 | [10] -0.126 | [11] 0.031 | [12] -0.056 | [13] -0.01 | [14] 0.077 | [15] -0.191 | [16] 0 | [17] 0.049 | [18] -0.027 | [19] -0.018 | [20] -0.078

TRMT10A (UniProt Q8TBZ6)
inactive: [1] 0.016 | [2] -0.013 | [3] 0.033 | [4] 0.003 | [5] -0.026 | [6] -0.037 | [7] 0.047 | [8] 0.034 | [9] -0.135 | [10] -0.075 | [11] -0.028 | [12] -0.024 | [13] -0.12 | [14] -0.038 | [15] 0.054 | [16] -0.06 | [17] 0.016 | [18] 0.032 | [19] 0.026 | [20] 0.036

TUBAL3 (UniProt A6NHL2)
Sequence of UniProt A6NHL2 (A6NHL2 whole entry, looked up): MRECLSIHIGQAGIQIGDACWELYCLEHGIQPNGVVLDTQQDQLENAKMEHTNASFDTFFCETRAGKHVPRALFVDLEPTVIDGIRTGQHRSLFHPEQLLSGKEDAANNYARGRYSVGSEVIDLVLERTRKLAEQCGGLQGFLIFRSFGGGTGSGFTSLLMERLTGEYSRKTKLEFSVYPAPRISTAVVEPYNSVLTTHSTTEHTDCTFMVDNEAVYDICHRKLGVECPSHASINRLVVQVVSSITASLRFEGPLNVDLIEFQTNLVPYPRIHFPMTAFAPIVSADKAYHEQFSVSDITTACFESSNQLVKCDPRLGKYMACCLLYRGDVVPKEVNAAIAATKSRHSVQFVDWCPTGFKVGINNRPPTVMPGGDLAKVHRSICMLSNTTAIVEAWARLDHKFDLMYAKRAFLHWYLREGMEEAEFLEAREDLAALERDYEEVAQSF
inactive: [1] 0.144 | [2] -0.497 | [3] -0.052 | [4] -0.11 | [5] -0.023 | [6] -0.013 | [7] -0.061 | [8] 0.139 | [9] 0.03 | [10] -0.067 | [11] -0.074 | [12] -0.054 | [13] 0.058 | [14] -0.003 | [15] -0.125 | [16] -0.069 | [18] 0.067 | [19] 0.187 | [20] -0.057
active: [17] -0.51
